{"source": "the OligoGym collection", "data": [{"target": "IL10", "test": "pooled miR-30 sensor sort-seq; sequence = guide strand", "settings": "shRNA", "values": [{"sequence": "TAACAACAAGTTGTCCAGCTGA", "sensor-assay potency score (higher = more potent)": 0.191}, {"sequence": "TTGATGAAGATGTCAAACTCAC", "sensor-assay potency score (higher = more potent)": -0.225}, {"sequence": "TTGCTCTTGTTTTCACAGGGAA", "sensor-assay potency score (higher = more potent)": -0.544}, {"sequence": "ATCTCGGAGATCTCGAAGCATG", "sensor-assay potency score (higher = more potent)": -1.73}, {"sequence": "AACAACAAGTTGTCCAGCTGAT", "sensor-assay potency score (higher = more potent)": 0.182}, {"sequence": "TAGGCTTCTATGTAGTTGATGA", "sensor-assay potency score (higher = more potent)": -0.258}, {"sequence": "TTAACAACAAGTTGTCCAGCTG", "sensor-assay potency score (higher = more potent)": -0.0308}]}, {"target": "IL12RB2", "test": "pooled miR-30 sensor sort-seq; sequence = guide strand", "settings": "shRNA", "values": [{"sequence": "TTGATTCTTCTGTCAAACTTGT", "sensor-assay potency score (higher = more potent)": 0.0343}, {"sequence": "TTGTACAGGATTAACTTGTTAC", "sensor-assay potency score (higher = more potent)": -0.744}, {"sequence": "TTGAATTTGCTGCAGACACAGC", "sensor-assay potency score (higher = more potent)": -0.876}, {"sequence": "TTCTGGAGCAACACCAACGAAG", "sensor-assay potency score (higher = more potent)": -0.95}, {"sequence": "TTGCAGACAAACAAGGTTGTAC", "sensor-assay potency score (higher = more potent)": 0.163}, {"sequence": "TTAACCATATTCCAGAGCCTGC", "sensor-assay potency score (higher = more potent)": -1.49}, {"sequence": "TTTTGCTTTAATCAACAGCCAC", "sensor-assay potency score (higher = more potent)": -1.02}, {"sequence": "TTGAATTTCATCACTATTGATA", "sensor-assay potency score (higher = more potent)": -0.279}, {"sequence": "TACCAGACATCTAACATCCCAG", "sensor-assay potency score (higher = more potent)": -0.395}, {"sequence": "TTAGCTGTAGAGTATACTCAGT", "sensor-assay potency score (higher = more potent)": -0.26}, {"sequence": "TTTGCTTTAATCAACAGCCACG", "sensor-assay potency score (higher = more potent)": -1.11}, {"sequence": "TTGTCTACTGTAGTCAATGTGC", "sensor-assay potency score (higher = more potent)": -0.32}]}, {"target": "IL13RA1", "test": "pooled miR-30 sensor sort-seq; sequence = guide strand", "settings": "shRNA", "values": [{"sequence": "TTGTTCAAAACTGGAATCCTTC", "sensor-assay potency score (higher = more potent)": -0.391}, {"sequence": "TACAGAGTCGGTTTCCTCCTTG", "sensor-assay potency score (higher = more potent)": 0.15}, {"sequence": "TTTGACTCTTATTCTGACTGTG", "sensor-assay potency score (higher = more potent)": 0.568}, {"sequence": "TTGACCATTATTTGGACACTGT", "sensor-assay potency score (higher = more potent)": 0.157}, {"sequence": "TTTCTTATCTTGTTTGTCGCCA", "sensor-assay potency score (higher = more potent)": 0.315}, {"sequence": "TTGCTTCTCATAGATGTCGTAC", "sensor-assay potency score (higher = more potent)": -0.044}, {"sequence": "TTGACTCTTATTCTGACTGTGT", "sensor-assay potency score (higher = more potent)": 0.685}, {"sequence": "TTTTCTATCAGCACTACAGAGT", "sensor-assay potency score (higher = more potent)": -0.723}, {"sequence": "TAGTAGAGAGTATAGTTAGTGT", "sensor-assay potency score (higher = more potent)": -0.663}, {"sequence": "TTCTTATCTTGTTTGTCGCCAA", "sensor-assay potency score (higher = more potent)": -0.0977}, {"sequence": "ATAGACTACAATTTGAGCTGGC", "sensor-assay potency score (higher = more potent)": 0.897}, {"sequence": "TTCCATGTCCATATTACTGTGC", "sensor-assay potency score (higher = more potent)": -0.274}]}, {"target": "IL16", "test": "pooled miR-30 sensor sort-seq; sequence = guide strand", "settings": "shRNA", "values": [{"sequence": "TTGGTCTCGAAGTTCCCGCAGC", "sensor-assay potency score (higher = more potent)": -0.85}, {"sequence": "TTCATGAAGAATATCCTCCTAC", "sensor-assay potency score (higher = more potent)": 0.448}, {"sequence": "TTCTCCAGTGTCACCGTGCAGA", "sensor-assay potency score (higher = more potent)": -0.677}, {"sequence": "TTCCTTGTGACAATCACAGCTT", "sensor-assay potency score (higher = more potent)": 0.571}, {"sequence": "TTTCTAGATCTGCTCCTCCTGC", "sensor-assay potency score (higher = more potent)": -0.608}, {"sequence": "TTCTACAGAAACATCACTGGCT", "sensor-assay potency score (higher = more potent)": 0.755}, {"sequence": "ATCTTCTCCAGTGTCACCGTGC", "sensor-assay potency score (higher = more potent)": -0.369}, {"sequence": "TGATTCACCATTGAGCTCCAGA", "sensor-assay potency score (higher = more potent)": -0.0119}, {"sequence": "TTTAGGAACAACCTTTTGCTGG", "sensor-assay potency score (higher = more potent)": -0.755}]}]}
